Rows were chosen to be rich in hits. Some 1.8% of all compounds tested hit in one or more screens of this group.
MsrA inhibitor = inhibitors of bovine MsrA | inhibition, % at 15.5 µM | purified bovine MsrA, absorbance read-out | 0.75% of 360,000 active; in the data active = inhibition above about 4.5%;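 note: 0% = vehicle wells with enzyme and 100% = reference inhibitor wells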
MsrA act = activates bovine MsrA enzyme | activation, % at 10.6 µM | purified bovine MsrA, absorbance read-out | 0.3% of 360,000 active; in the data active = activation above about 7.5%;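 note: 0% = vehicle and 100% = reference activator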
m5-HT2A agonist = agonists of mouse serotonin 5-HT2A receptor (HTR2A); AID 624169; CHO-K1 mHTR2A beta-arrestin complementation, luminescence; percent of 30 µM serotonin response; activation, % at 7.6 µM; P35363; 0.66% of 360,000 active;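 active = activation above a run cutoff, the mean activation of all tested compounds plus 3 SD, cut at about 14% in these data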;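 note: 0% = plate median of compound wells and 100% = 30 µM serotonin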
Target sequence (P35363 whole entry, looked up): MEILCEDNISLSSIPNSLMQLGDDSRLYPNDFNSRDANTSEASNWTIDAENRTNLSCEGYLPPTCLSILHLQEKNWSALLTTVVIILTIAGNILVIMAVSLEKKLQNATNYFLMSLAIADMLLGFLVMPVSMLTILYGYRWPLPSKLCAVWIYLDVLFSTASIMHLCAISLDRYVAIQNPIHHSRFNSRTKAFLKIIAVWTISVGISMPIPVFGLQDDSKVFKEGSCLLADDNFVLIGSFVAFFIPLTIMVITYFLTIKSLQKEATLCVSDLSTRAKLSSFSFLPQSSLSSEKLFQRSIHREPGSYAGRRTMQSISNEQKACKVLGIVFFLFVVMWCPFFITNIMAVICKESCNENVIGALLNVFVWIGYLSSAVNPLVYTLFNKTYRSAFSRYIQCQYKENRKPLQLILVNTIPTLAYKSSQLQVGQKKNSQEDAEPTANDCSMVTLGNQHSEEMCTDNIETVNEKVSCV
GC-B act = GC-B (human) receptor activation. P20594. HEK293-GC-B cells, CNP EC30, cGMP TR-FRET; 0% at EC30 CNP, 100% saturating CNP. activation, % at 10 µM. 0.11% of 370,000 active. AID 1920062;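 active = activation at 10 µM reaching about 35% in either raw or pattern-adjusted values, limit read from the data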
GC-A act = GC-A (human) enzyme activation; P16066; activation, % at 10 µM; 0.14% of 370,000 active; HEK293 GC-A cells, cGMP TR-FRET, EC30 ANP; 0% at EC30 ANP, 100% saturating ANP; in the data active = activation above about 40%
MOR ag counter = OPRM1 agonism in mouse HTR2A counterscreen; shares compounds with m5-HT2A agonist; U2OS OPRM1 beta-arrestin PathHunter, luminescence; DMSO 0%, DAMGO 9.3 µM 100%; 5.3% of 2,300 active; activation, % at 9.3 µM;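 active = mean activation above the mean of DMSO-only wells plus 3 SD, cut at about 0.5% in these data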
HTR2A ag conf = confirmation of mouse HTR2A serotonin receptor agonists. 19% of 2,300 active. shares compounds with m5-HT2A agonist. activation, % at 7.6 µM. CHO-K1 PathHunter beta-arrestin recruitment, luminescence; DMSO 0%, 30 µM serotonin 100%;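 active = mean activation across triplicates above the hit threshold derived in the original primary screen, cut at about 15% in these data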
Starred values were filed as active, the others as inactive; x = no result given.

SMILES | MsrA inhibitor | MsrA act | m5-HT2A agonist | GC-B act | GC-A act | MOR ag counter | HTR2A ag conf
CCOC(=O)C1=CCN(Cc2ccccc2)CC1 | 0 | -1 | 19* | 10 | 1 | 0 | 80*
CCCC[C@H](C(=O)N(C)c1cccc(OC)c1)[C@@H](O)c1ccc2ccccc2c1 | x | x | x | -5 | -7 | x | x
Cc1ccc(-n2c(Cc3cccs3)nnc2SCC(=O)Nc2ccccc2-c2ccccc2)cc1 | x | x | x | -13 | -17 | x | x
O=C(Nc1ccc(F)cc1F)Nc1ccccc1C(=O)NCCN1CCNC1=O | -1 | -7 | 40* | -3 | 0 | 0 | -1
Fc1ccccc1CN1CCN(c2ncccn2)CC1 | -1 | -2 | 26* | -2 | 3 | 0 | 121*
CCN(CC(=O)NCC(=O)Nc1ccc(Br)cc1C)Cc1ccccc1 | 0 | -3 | 0 | -4 | 0 | x | x
COc1cc(/C=N/NC(=O)c2cc(-c3ccccc3Cl)nc3ccccc23)cc(OC)c1O | 2 | -4 | -11 | 6 | 14 | x | x
CCCN(CCC)CCNC(=O)c1cc2c(-c3ccc(Cl)cc3)nn(C)c2s1 | 0 | -7 | 30* | -6 | -8 | 0 | 51*
C/C=C/C(=O)N1CCC(C(=O)NC2CCCc3ccccc32)CC1 (stereo not given) | x | x | x | -1 | 3 | x | x
Cc1cc2c(cc1S(=O)(=O)NCCc1ccc(Cl)cc1)OCC(=O)N2 | 0 | -3 | -6 | -2 | -1 | x | x
CN(Cc1ccco1)S(=O)(=O)c1ccc2c(c1)CCN2C(=O)CC(C)(C)C | x | x | x | 3 | 0 | x | x
COc1ccc(-c2cnc3c(NC(C)=O)cc(-c4ccc(C(=O)N5CCOCC5)cc4)cn23)cc1OC | 0 | -2 | 15* | 16 | 8 | 0 | 3
Cc1ccc(N2C(=O)C3C4C=CC(C4)C3C2=O)cc1C (stereo not given) | -1 | -1 | 2 | 2 | 2 | x | x
Cc1cccc(N2CCN(C(=O)c3cc4ccccc4oc3=O)CC2)c1C | 0 | -5 | 16* | 2 | -1 | 0 | -5
COC(=O)[C@]12C=CCN1[C@H](c1ccc(C(F)(F)F)cc1)c1c(c3ccccc3n1S(=O)(=O)c1ccc(C)cc1)C2 | x | x | x | -4 | -5 | x | x
Cc1cc(C)n(CCCNC(=O)C2CCC(=O)N(CCc3ccc(Cl)cc3)C2)n1 (stereo not given) | 0 | -5 | 9 | -3 | 1 | x | x
CCC(C)Nc1nc2c(c(=O)n(C)c(=O)n2C)n1Cc1cccc(C)c1 (stereo not given) | 1 | 2 | -4 | 11 | 20 | x | x
CCC(C)(C)NC(=O)CN(C(=O)C(=O)Nc1ccc2c(c1)OCCO2)N1CCOCC1 | 1 | -2 | 16* | 7 | 6 | -1 | -1
COc1ccc(-c2ccc(CN3C(C(C)C)C(=O)N(Cc4cn(Cc5ccco5)nn4)CCS3(=O)=O)cc2)cc1OC (stereo not given) | -1 | -2 | 0 | 2 | 1 | x | x
CC(C)CN1C(=O)[C@]2(CC(=O)N(C)C2c2ccccc2)c2cc(-n3cc(CN(C)C)nn3)ccc21 (stereo not given in full) | x | x | x | 3 | 1 | x | x
O=C(NCc1ccccn1)C1CC(=O)N(C2CCCC2)C1 (stereo not given) | 0 | -3 | 20* | 4 | -1 | -1 | -4
Cc1nc2ccccc2c(=O)n1/N=C/c1cccs1 | 0 | -4 | -2 | -3 | 3 | x | x
CC1CCc2c(sc(Nc3nc4c(F)cccc4s3)c2C(N)=O)C1 (stereo not given) | 1 | -6 | 19* | 4 | 4 | 0 | 12
CCOc1ccccc1/C=N\Nc1cnn(Cc2ccccc2)c(=O)c1Cl | 2 | -1 | -1 | 8 | 13 | x | x
Cc1ccc(SCCNC(=O)C(C)C)cc1 | -1 | -5 | 16* | -5 | 1 | -1 | -5
SMILES | MsrA inhibitor | MsrA act | m5-HT2A agonist | GC-B act | GC-A act | MOR ag counter | HTR2A ag conf
COc1ccc(CN2C(NC(=O)OCc3ccccc3)=NC3=CC(C)(C)n4c(=O)n(-c5ccccc5)c(=O)n4C32)c(OC)c1 (stereo not given) | x | x | x | 12 | 2 | x | x
COc1coc(/C=C/C(=O)O)cc1=O | 1 | -10 | 22* | 3 | 6 | 0 | 0
COc1ccccc1CN1CCN(C(=O)c2ccco2)CC1 | -1 | -13 | 30* | -1 | 2 | -1 | 92*
CC(C)CC(=O)Nc1ccc(C(=O)COC(=O)CN2C(=O)NC3(CCCCC3C)C2=O)cc1 (stereo not given) | 0 | -6 | 18* | 0 | -1 | 0 | 2
CCOC(=O)c1cc(-c2ccc(/C=C3/C(=O)NC(=O)C(C#N)=C3C)o2)ccc1Cl | 0 | -10 | 5 | 0 | -3 | x | x
CC(C)c1c(O)nc(SCC(=O)N2CCCCC2)[nH]c1=O | 3 | -2 | 13 | 0 | 1 | x | x
COc1cccc(/C=C/C(=O)Nc2ccc3[nH]c(=O)[nH]c3c2)c1 | 3 | -3 | -5 | 1 | -2 | x | x
O=S(=O)(N1CCCCC1)N1CCCN(S(=O)(=O)N2CCCCC2)CC1 | 1 | -12 | 15* | 1 | 0 | -1 | -3
CC(COc1ccccc1)N1CCC(CO)(Cc2ccccc2)CC1 (stereo not given) | 1 | -3 | 29* | -7 | -12 | 0 | 73*
Cc1csc2c(N3CCN(C(=O)Nc4ccccc4)CC3)ncnc12 | 2 | -2 | 21* | 5 | 4 | 0 | -1
O=C(NCC1CCCO1)NC1CCCCC1 (stereo not given) | -1 | 2 | 17* | 3 | -1 | -1 | -4
COc1ccc(C(=O)NCCn2cc(SCC(N)=O)c3ccccc32)cc1 | 0 | 1 | 16* | -3 | -6 | -1 | -6
COc1ccccc1C(=O)NCCN1CCCC1 | 1 | 0 | -5 | -3 | 3 | x | x
O=[N+]([O-])c1ccccc1-c1ccc(/C=N/n2cnnc2)o1 | 3 | -2 | -3 | -13 | -1 | x | x
Cc1cc2oc(=O)cc(Cn3ccnc3)c2cc1Cl | 1 | -2 | 26* | -4 | -3 | -1 | -3
Cc1ccc(C(C)C)c(OCC(=O)OCC(=O)NC2CC2)c1 | 0 | 5 | 26* | -2 | -1 | 0 | -1
O=C(C1CCN(c2ncnc3c2nc2n3CCCCC2)CC1)N1CCN(c2cccc(Cl)c2)CC1 | 0 | -5 | 18* | 0 | -3 | -1 | -1
COC(=O)[C@]12C[C@H](CC(=O)NCCCCc3ccccc3)C(=O)N(Cc3ccco3)C1=C[C@H](C(C)C)O[C@@H]2C1CC1 | x | x | x | -6 | -8 | x | x
COc1cccc(-c2cc(C(=O)N/N=C/c3cccc(OC)c3OC)c3ccccc3n2)c1 | 1 | -2 | -7 | 1 | -1 | x | x
CCCN=C(C)C1=C(O)c2ccccc2C1=O | 4 | -1 | 4 | -3 | -2 | x | x
CCOC(=O)[C@]12CCCC=C1N(Cc1ccc(OC)cc1)C(=O)[C@@H]2CC(=O)N1CCC(c2ccccc2)CC1 | x | x | x | -3 | -5 | x | x

Screening data: PubChem BioAssay, several laboratories
